# According to the supplement of paper PMC7156485:
# ± gives the standard deviation of the averaged measurements.
# How the values were obtained:
# Details in all cases: concentration: 10 µM; 24 h
# HCC1569 [1] = assay: cell number relative to DMSO (% of DMSO); higher = more cells (less growth inhibition / toxicity)
# Summary of the method: (§1)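 Cells were seeded at 800 per well in 384-well plates with RPMI containing 10% FBS; both HCC1569 and TDF lines were used. Compounds were added at 10 µM for 24 h at 37 °C, in triplicate, before fixation in 3.7% formaldehyde and staining with a rabbit anti-H1.0 antibody, an AlexaFluor 647 secondary and DAPI. H1.0 nuclear intensity or cell number is reported as percent of the plate control using the median of replicates, and HCC1569 values were smoothed for positional effects.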
# TDF [2] = assay: as above
# Summary of the method: as §1
# TDF [3] = assay: H1.0 immunofluorescence intensity relative to DMSO (% of DMSO); higher = stronger H1.0 induction, active = 120 or more
# Summary of the method: as §1
# HCC1569 [4] = assay: H1.0 immunofluorescence intensity relative to DMSO (% of DMSO); higher = stronger H1.0 induction, active = 140 or more
# Summary of the method: as §1
# 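Throughout, for H1.0 immunofluorescence intensity relative to DMSO: TDF is a line of transformed human dermal fibroblasts of mesenchymal origin.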
# 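Throughout, for cell number relative to DMSO: TDF denotes transformed human dermal fibroblasts of mesenchymal origin.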
SMILES,cell number (HCC1569 [1]),cell number (TDF [2]),H1.0 immunofluorescence intensity (TDF [3]),H1.0 immunofluorescence intensity (HCC1569 [4])
CC1(C)CCCC(C)(C2CCC3(C)C2C(O)CC2C4(C)CCC(O)C(C)(C)C4CCC23C)O1 (stereo unspecified) [Panaxadiol],105,103,91.8 (inactive),93.6 (inactive)
O=C1Cc2c([nH]c3ccc(Br)cc23)-c2ccccc2N1 [Kenpaulone],73.4,97.7,89.8 (inactive),83.4 (inactive)
N#Cc1c(-c2ccccc2)no[n+]1[O-] [4-Phenyl-3-furoxancarbonitrile],64.2,93.3,93.2 (inactive),122 (inactive)
Cl.Cl.NCCCCN [Putrescine dihydrochloride],102,118,94.1 (inactive),98.2 (inactive)
O=C(O)CCCCC=CCC(O)C=CC=CC=CC(O)CCCC(=O)O (stereo unspecified) [20-Carboxy-leukotriene B4],102,103,91.1 (inactive),102 (inactive)
CC(C)(C)c1ccc(S(=O)(=O)NCc2ccc(C(=O)Nc3cccnc3)cc2)cc1,98.2,108,86.8 (inactive),107 (inactive)
COc1cc2nc(N3CCN(C(=O)C4COc5ccccc5O4)CC3)nc(N)c2cc1OC.CS(=O)(=O)O (stereo unspecified) [Doxazosin mesylate],99.9,103,95.5 (inactive),110 (inactive)
CC[N+](C)(C)c1cccc(O)c1.[Cl-] [Edrophonium chloride],102,113,96.1 (inactive),95.7 (inactive)
CCCCCC=CCC=CCC=CC=CC1CCCC(=O)O1 (racemic),106,97,98.2 (inactive),103 (inactive)
CSc1nc(N)c2ncn(C3OC(COP(=O)([O-])OP(=O)([O-])OP(=O)([O-])[O-])C(O)C3O)c2n1.[Na+].[Na+].[Na+].[Na+] (stereo unspecified) [2-Methylthioadenosine triphosphate tetrasodium],102,109,93 (inactive),95.7 (inactive)
C=CC1(C)CC(=O)C2(O)C(C)(O1)C(OC(C)=O)C(O)C1C(C)(C)CCC(O)C12C (stereo unspecified) [Forskolin],89.77 ± 0.53,105 ± 3.9,88.8 (inactive),96.6 (inactive)
CCCCCCCCCCCCC(=O)O [Tridecanoic acid],105,92.9,107 (inactive),101 (inactive)
O=C1NCN(c2ccccc2)C12CCN(CCCC(c1ccc(F)cc1)c1ccc(F)cc1)CC2 [Fluspirilene],82.7 ± 16,87.1 ± 7.5,106 (inactive),126 (inactive)
CCCCCCCCCCCCCCCCCCOCC(COP(=O)([O-])OCC[N+](C)(C)C)OC(C)=O (stereo unspecified),98.8,115,92.5 (inactive),103 (inactive)
COC(=O)CNC(=O)C(=O)OC [methyl 2-(2-methoxy-2-oxoethylamino)-2-oxoacetate],96.5,109,99.2 (inactive),101 (inactive)
CC(=O)Oc1ccccc1C(=O)O [Acetylsalicylic acid],101,98.8,89.6 (inactive),88.3 (inactive)
N[C@H](CCC(=O)NCS(=O)(=O)O)C(=O)O [gamma-D-Glutamylaminomethylsulfonic acid],101,109,96.1 (inactive),93.6 (inactive)
Cl.O=C(O)C1=CCCN(CCON=C(c2ccccc2)c2ccccc2)C1 [NO-711 hydrochloride],100,93.9,94.2 (inactive),97.9 (inactive)
CC(=O)OCC1=C(C(=O)[O-])N2C(=O)C(NC(=O)CSc3ccncc3)C2SC1.[Na+] (stereo unspecified) [Cephapirin sodium],101,103,93.8 (inactive),84.4 (inactive)
CCC(C)N(C)C(=O)c1cc2ccccc2c(-c2ccccc2Cl)n1 (stereo unspecified),101,110,90.8 (inactive),84 (inactive)
COc1cc2ncnc(Nc3ccc(NC(=O)c4ccccc4)cc3)c2cc1OC [Aurora Kinase Inhibitor II],77.8,54.8,111 (inactive),133 (inactive)
CC1(C)CC1C(=O)NC(=CCCCCSCC(N)C(=O)O)C(=O)O (stereo unspecified) [Cilastatin],100,94,101 (inactive),119 (inactive)
O=C(NO)c1cccc(C(=O)NCCc2ccccc2)c1 [N1-hydroxy-N3-phenethylisophthalamide],105,88,90.4 (inactive),101 (inactive)
NC(=O)c1cc[n+](CC2=C(C(=O)[O-])N3C(=O)C(NC(=O)C(c4ccccc4)S(=O)(=O)[O-])C3SC2)cc1.[Na+] (stereo unspecified) [Cefsulodin sodium salt hydrate],99.1,104,94.6 (inactive),94.3 (inactive)
Cc1ccc(S(=O)(=O)Cc2nc(-c3ccc(C(=O)NCc4cccnc4)cc3)oc2C)cc1,87,86.8,102 (inactive),127 (inactive)

SMILES,cell number (HCC1569 [1]),cell number (TDF [2]),H1.0 immunofluorescence intensity (TDF [3]),H1.0 immunofluorescence intensity (HCC1569 [4])
COc1cc2c[n+](C)c3c4cc5c(cc4ccc3c2cc1OC)OCO5.[Cl-],85.3,34.7,138 (active),106 (inactive)
CCN(CC)CCCCN1c2ccccc2Oc2ccc(Cl)cc21.Cl,88.8,86.3,110 (inactive),159 (active)
Cl.Cl.c1cnc(N2CCN(Cc3ccc4c(c3)OCO4)CC2)nc1 [Piribedil.2HCl],100,98.2,92 (inactive),107 (inactive)
O=C1NC(=O)C(=Cc2ccc(-c3ccc(F)cc3O)o2)S1,97.3,104,95.1 (inactive),97.7 (inactive)
Nc1c(Br)cc(Br)cc1CNC1CCC(O)CC1 (stereo unspecified) [Ambroxol],104 ± 5.2,109 ± 5.6,100 (inactive),103 (inactive)
CCC(C)C(O)C(C)C(=O)C(C)C=C(C)CC(C)C1OC(=O)C1CC (stereo unspecified) [Ebelactone B],102,104,99.9 (inactive),89.2 (inactive)
CCCCCCCCCCCCCC(=O)NC(C)C(O)c1ccccc1 [D-erythro MAPP],104,99.8,100 (inactive),94.7 (inactive)
CC(C)(Sc1cc(C(C)(C)C)c(O)c(C(C)(C)C)c1)Sc1cc(C(C)(C)C)c(O)c(C(C)(C)C)c1 [Probucol],102,106,91.9 (inactive),91.8 (inactive)
"CC(C)CCC[C@@H](C)[C@H]1CC[C@H]2[C@@H]3CC(=O)[C@H]4C[C@@H](O)CC[C@]4(C)[C@H]3CC[C@]12C [(3beta,5alpha)-3-hydroxycholestan-6-one]",105,92.5,98.5 (inactive),98.6 (inactive)
Cc1nc2sccn2c(=O)c1CCN1CCC(=C(c2ccccc2)c2ccc(F)cc2)CC1 [Diacylglycerol kinase inhibitor I],87.2,111,96 (inactive),118 (inactive)
N[C@@H](Cc1c[nH]c2ccccc12)C(=O)O [L-Tryptophan],101,103,96.6 (inactive),108 (inactive)
NC(C(=O)NC1C(=O)N2C(C(=O)O)=C(Cl)CSC12)c1ccccc1 (stereo unspecified) [Cefaclor],101,99.5,103 (inactive),85.8 (inactive)
"CC(O)C(O)C1CNc2[nH]c(N)nc(=O)c2N1.Cl.Cl [(6R)-5,6,7,8-Tetrahydro-L-biopterin hydrochloride]",105,110,89.2 (inactive),103 (inactive)
Cc1c(OCC(F)(F)F)ccnc1CS(=O)c1nc2ccccc2[nH]1 (stereo unspecified) [Lansoprazole],96.3,108,90.1 (inactive),104 (inactive)
O=c1onc2cnc3ccccc3n12,101,97.5,103 (inactive),106 (inactive)
CCCCCCCCC(=O)NCc1cc(OC)c(O)cc1I [N-(4-hydroxy-2-iodo-5-methoxybenzyl)nonanamide],96.2,98.9,93.2 (inactive),116 (inactive)
CCCCCCCCCCCCCCCC(O)C(N)CO (stereo unspecified) [Dihydrosphingosine],102,94.5,98.8 (inactive),106 (inactive)
"CN(Cc1cnc2nc(N)nc(N)c2n1)c1ccc(C(=O)NC(CCC(=O)O)C(=O)O)cc1 (single isomer, unassigned; (-)) [(-)Amethopterin]",96.4,96.2,106 (inactive),110 (inactive)
"Cn1c(=O)c2[nH]c(-c3ccccc3)nc2n(C)c1=O [1,3-Dimethyl-8-phenylxanthine]",105,110,88 (inactive),92 (inactive)
C=CCc1ccc(O)c(-c2cc(CC=C)ccc2O)c1 [Magnolol],98,98.2,91.7 (inactive),83 (inactive)
CN1c2ccccc2C(=O)N2CCc3c([nH]c4ccccc34)C21 (stereo unspecified) [Evodiamine],61.2,9.57,165 (active),123 (inactive)
CSc1ccc(C(=O)c2[nH]c(=O)[nH]c2C)cc1 [Enoximone],107,109,96.3 (inactive),105 (inactive)
NS(=O)(=O)c1cccc2c1c([N+](=O)[O-])cc1nc([O-])c([O-])nc12.[Na+].[Na+] [NBQX disodium],104,103,93.8 (inactive),91.8 (inactive)
CCCCCCC(C(C)O)n1cnc2c(N)ncnc21.Cl (stereo not drawn) [erythro-9-(2-Hydroxy-3-nonyl)adenine hydrochloride],104,108,90.1 (inactive),88.6 (inactive)
